# According to the supplement of paper PMC11732987, “Enantioselective OTUD7B fragment discovery through chemoproteomics screening and high-throughput optimisation” (Communications Chemistry, 2025):
# A number with no mark means an inactive call.
# Legend:
# Experiment in all cases: log2 ratio of Biotin-Ahx-Ub-VS probe labelling (fragment/DMSO); higher = less target engagement (more negative = stronger competition), active = hit call of the paper (q ≤ 0.05, log2 ratio ≤ -1)
# Conditions in all cases: compound concentration: 200 uM; treatment time: 3 h
# [1] = biological target: USP9X (UniProt Q93008)
# Outline: (§1)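 Labelled DUBs from HEK293T lysate were NeutrAvidin-enriched, digested with LysC and trypsin, and run by diaPASEF LC-MS/MS. Before that, each 495 µg sample in Tris/CHAPS/IGEPAL buffer with protease inhibitors was treated in triplicate with fragment at 200 µM or vehicle for 3 h, then with Biotin-Ahx-Ub-VS at 0.5 µM final for 1 h. Values are average log2 ratios of fragment over vehicle by unpaired t-test, based on global-median-normalised Spectronaut label-free quantities from proteins with ≥2 unique peptides.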
# [2] = biological target: UniProt O00487
# Outline: as §1
# [3] = biological target: UniProt O00507
# Outline: as §1
# [4] = biological target: UniProt P51784
# Outline: as §1
# [5] = biological target: T1, UniProt Q5T2D3
# T1 sequence (whole entry): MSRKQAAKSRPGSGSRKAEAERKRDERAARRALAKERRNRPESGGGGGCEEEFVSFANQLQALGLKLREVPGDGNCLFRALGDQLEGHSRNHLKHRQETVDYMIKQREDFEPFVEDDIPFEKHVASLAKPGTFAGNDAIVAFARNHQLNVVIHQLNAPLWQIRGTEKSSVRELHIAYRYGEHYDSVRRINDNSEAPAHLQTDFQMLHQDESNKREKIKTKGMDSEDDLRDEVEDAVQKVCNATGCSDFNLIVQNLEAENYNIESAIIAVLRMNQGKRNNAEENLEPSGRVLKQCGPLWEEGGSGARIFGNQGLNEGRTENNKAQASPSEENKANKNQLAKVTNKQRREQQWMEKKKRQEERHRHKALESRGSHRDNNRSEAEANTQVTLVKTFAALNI
# Outline: as §1
# [6] = biological target: T2, UniProt Q8TE49
# T2 sequence (whole entry): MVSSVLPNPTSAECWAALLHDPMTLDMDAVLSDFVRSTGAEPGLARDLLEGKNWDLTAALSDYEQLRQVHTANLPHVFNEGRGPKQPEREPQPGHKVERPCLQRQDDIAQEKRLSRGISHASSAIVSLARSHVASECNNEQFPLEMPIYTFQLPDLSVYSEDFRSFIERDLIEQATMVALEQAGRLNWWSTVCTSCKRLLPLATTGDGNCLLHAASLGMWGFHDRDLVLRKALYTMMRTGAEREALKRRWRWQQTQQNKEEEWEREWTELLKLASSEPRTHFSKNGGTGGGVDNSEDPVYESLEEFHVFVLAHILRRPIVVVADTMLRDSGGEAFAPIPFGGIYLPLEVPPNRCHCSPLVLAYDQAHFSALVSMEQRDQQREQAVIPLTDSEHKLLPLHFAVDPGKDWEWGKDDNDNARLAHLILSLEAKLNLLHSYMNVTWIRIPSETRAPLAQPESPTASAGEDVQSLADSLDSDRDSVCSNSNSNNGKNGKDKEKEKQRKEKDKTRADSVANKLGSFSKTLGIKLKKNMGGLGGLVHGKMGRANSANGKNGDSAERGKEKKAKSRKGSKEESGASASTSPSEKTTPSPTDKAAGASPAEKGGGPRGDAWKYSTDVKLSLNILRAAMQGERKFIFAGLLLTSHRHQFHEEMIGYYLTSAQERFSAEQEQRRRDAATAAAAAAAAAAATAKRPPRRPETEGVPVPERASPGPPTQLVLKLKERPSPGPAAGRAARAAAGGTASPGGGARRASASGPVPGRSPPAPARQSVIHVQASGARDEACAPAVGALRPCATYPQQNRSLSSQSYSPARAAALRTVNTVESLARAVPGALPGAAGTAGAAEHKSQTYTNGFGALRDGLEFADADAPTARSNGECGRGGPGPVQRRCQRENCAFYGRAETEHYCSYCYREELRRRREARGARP
# Outline: as §1
# [7] = biological target: T3, UniProt Q9P2H5
# T3 sequence (whole entry): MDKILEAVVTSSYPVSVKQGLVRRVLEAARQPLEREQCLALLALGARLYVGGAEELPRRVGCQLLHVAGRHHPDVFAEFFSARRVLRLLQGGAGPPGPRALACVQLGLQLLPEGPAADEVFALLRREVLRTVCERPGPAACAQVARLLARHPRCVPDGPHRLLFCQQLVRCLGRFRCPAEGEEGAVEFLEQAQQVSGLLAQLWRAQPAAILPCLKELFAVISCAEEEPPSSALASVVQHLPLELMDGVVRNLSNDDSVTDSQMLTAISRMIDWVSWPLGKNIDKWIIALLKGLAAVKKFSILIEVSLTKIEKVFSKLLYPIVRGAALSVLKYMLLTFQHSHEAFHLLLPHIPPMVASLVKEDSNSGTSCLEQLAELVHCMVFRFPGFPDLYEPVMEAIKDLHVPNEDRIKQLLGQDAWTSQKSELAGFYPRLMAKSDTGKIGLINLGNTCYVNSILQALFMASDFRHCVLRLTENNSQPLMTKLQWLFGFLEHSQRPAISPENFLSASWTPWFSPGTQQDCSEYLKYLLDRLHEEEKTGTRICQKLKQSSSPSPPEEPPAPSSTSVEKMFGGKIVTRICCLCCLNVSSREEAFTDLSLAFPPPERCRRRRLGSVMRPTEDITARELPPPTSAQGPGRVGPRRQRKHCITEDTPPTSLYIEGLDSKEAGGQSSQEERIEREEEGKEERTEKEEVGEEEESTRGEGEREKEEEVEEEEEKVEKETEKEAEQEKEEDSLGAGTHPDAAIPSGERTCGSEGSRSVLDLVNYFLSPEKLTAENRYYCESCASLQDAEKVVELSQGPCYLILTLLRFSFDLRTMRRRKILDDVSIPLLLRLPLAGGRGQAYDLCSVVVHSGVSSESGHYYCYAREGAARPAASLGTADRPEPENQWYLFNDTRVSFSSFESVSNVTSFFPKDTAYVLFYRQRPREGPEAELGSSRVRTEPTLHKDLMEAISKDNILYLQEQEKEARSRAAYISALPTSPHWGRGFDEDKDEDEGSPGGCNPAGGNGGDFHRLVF
# Outline: as §1
# [8] = biological target: T4, UniProt Q9UGI0
# T4 sequence (whole entry): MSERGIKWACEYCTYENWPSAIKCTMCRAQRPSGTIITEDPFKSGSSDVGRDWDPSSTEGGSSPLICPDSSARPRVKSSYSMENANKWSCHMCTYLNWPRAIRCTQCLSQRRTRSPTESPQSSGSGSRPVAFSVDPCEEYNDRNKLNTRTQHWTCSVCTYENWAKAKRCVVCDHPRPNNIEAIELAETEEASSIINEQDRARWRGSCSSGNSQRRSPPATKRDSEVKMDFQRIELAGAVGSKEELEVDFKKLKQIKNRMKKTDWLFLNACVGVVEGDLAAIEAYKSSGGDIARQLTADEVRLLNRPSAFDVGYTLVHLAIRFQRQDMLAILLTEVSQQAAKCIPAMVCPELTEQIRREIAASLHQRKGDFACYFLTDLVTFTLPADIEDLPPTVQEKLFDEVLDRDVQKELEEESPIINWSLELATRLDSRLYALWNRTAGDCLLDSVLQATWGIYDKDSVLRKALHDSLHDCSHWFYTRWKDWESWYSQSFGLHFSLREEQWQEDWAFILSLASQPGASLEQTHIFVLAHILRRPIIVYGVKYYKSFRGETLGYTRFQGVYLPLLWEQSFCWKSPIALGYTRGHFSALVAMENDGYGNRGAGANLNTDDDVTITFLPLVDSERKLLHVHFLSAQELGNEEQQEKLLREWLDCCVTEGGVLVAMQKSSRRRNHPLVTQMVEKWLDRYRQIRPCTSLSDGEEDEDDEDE
# Outline: as §1
# [9] = biological target: T5, YOD1 (UniProt Q5VVQ6)
# T5 sequence (whole entry): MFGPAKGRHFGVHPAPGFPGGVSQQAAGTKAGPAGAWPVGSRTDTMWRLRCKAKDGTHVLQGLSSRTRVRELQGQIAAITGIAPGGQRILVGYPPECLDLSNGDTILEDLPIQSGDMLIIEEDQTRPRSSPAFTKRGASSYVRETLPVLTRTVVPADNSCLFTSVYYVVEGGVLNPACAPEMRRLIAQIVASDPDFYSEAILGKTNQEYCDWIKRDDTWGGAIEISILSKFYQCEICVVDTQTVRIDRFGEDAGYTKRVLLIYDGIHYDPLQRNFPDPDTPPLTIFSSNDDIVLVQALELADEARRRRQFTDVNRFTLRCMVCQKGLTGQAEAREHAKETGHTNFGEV
# Outline: as §1
# Chain of UniProt P51784 (P51784 whole entry): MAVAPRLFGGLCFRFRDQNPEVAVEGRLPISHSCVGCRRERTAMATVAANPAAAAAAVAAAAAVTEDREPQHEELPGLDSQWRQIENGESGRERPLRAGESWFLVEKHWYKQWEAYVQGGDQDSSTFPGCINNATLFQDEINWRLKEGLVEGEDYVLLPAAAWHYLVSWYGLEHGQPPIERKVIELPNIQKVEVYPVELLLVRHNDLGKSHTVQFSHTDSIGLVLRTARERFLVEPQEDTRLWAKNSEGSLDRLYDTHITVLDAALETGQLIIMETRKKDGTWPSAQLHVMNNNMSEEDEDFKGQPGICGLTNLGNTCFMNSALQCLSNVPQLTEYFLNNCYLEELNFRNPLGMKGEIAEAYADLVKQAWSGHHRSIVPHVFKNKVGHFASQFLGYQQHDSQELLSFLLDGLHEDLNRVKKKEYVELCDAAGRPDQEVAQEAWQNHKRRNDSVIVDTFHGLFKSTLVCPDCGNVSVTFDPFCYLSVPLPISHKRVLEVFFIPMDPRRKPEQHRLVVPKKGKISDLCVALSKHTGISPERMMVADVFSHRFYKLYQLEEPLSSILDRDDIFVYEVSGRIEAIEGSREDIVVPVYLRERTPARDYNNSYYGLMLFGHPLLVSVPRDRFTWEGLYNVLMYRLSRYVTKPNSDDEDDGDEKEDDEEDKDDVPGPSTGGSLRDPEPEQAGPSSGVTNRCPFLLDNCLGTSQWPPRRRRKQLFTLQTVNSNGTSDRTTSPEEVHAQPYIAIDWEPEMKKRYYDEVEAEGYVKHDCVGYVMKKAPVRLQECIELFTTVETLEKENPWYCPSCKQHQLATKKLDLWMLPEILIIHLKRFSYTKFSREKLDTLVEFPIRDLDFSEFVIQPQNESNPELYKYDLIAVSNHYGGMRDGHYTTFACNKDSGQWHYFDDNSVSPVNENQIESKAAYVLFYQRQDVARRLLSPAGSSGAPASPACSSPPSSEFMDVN
# Chain of USP9X (Q93008 whole entry, the tested form may be a part): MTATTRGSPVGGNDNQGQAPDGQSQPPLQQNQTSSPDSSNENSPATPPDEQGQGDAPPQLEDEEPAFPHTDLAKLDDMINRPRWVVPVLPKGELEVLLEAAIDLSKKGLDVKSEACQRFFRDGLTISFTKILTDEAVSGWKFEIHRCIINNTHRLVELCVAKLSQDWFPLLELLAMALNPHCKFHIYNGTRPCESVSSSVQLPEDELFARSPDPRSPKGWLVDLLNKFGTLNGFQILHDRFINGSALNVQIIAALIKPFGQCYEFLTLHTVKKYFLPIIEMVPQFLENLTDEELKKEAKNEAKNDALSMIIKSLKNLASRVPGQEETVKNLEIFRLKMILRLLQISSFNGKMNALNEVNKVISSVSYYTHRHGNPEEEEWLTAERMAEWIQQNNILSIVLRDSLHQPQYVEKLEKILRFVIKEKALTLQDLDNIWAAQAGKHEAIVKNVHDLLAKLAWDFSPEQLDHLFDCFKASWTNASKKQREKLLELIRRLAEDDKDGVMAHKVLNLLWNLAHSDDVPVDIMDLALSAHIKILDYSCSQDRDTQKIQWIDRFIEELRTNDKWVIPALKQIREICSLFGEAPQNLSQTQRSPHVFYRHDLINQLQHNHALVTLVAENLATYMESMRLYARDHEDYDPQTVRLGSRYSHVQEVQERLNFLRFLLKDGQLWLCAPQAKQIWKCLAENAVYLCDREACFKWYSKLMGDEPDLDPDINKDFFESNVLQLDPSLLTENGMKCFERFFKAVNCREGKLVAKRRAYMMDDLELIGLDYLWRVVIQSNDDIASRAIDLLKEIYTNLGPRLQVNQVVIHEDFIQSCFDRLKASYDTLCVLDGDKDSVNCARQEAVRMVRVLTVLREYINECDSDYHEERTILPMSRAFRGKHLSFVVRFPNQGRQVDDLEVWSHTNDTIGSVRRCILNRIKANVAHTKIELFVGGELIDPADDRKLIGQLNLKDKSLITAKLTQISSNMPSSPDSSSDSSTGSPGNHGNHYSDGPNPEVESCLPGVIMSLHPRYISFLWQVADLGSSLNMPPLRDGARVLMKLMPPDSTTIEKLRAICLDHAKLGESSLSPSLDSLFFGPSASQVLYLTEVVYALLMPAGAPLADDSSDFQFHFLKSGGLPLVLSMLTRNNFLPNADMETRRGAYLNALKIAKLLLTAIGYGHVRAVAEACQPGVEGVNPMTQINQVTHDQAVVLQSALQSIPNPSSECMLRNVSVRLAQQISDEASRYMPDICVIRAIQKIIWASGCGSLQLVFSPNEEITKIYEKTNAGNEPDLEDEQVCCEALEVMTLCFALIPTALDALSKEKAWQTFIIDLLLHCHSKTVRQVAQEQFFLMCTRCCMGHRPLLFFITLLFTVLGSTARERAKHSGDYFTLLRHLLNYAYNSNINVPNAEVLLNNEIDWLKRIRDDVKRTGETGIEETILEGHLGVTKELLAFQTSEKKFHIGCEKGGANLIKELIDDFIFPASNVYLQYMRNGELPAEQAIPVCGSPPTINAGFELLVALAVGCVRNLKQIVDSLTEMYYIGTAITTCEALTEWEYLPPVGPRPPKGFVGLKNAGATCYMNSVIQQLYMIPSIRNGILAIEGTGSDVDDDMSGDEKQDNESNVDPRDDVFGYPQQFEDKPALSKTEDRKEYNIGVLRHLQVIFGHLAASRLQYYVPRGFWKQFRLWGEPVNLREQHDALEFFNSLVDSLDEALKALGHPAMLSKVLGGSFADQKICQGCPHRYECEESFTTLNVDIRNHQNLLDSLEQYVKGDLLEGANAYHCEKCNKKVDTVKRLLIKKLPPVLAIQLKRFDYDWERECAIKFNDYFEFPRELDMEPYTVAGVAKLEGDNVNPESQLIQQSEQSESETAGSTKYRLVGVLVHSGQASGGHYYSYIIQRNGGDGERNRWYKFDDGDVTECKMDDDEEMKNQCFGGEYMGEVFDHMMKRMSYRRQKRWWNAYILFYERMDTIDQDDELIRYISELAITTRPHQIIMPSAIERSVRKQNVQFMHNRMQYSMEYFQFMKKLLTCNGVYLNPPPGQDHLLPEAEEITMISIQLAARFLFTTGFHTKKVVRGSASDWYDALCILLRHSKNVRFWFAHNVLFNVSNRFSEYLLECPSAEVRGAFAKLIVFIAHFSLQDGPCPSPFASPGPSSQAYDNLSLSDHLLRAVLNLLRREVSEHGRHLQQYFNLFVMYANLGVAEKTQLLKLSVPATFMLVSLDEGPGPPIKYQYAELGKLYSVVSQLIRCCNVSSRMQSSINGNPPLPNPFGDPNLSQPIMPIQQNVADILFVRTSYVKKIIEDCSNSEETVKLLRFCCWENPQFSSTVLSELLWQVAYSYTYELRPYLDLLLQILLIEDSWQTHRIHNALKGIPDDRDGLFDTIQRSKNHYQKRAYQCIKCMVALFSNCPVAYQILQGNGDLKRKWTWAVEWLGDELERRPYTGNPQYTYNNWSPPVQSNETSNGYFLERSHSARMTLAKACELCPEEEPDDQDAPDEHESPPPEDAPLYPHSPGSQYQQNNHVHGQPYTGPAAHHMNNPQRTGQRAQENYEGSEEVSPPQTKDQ
# Chain of UniProt O00487 (O00487 whole entry): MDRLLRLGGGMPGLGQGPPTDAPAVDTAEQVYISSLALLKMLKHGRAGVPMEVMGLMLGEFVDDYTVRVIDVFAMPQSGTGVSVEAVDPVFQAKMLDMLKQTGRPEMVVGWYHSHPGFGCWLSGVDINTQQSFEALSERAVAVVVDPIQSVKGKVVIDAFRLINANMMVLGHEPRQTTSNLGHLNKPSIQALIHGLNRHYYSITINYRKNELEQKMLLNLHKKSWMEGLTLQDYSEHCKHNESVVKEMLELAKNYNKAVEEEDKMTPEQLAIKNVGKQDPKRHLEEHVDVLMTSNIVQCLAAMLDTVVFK
smiles,measurement,setting,value
O=C(CCl)N[C@H]1CC[C@@H](CO)CC1,log2 ratio of Biotin-Ahx-Ub-VS probe labelling,[1],-0.905
same,log2 ratio of Biotin-Ahx-Ub-VS probe labelling,[2],-0.163
same,log2 ratio of Biotin-Ahx-Ub-VS probe labelling,[3],-0.725
same,log2 ratio of Biotin-Ahx-Ub-VS probe labelling,[4],-0.788
same,log2 ratio of Biotin-Ahx-Ub-VS probe labelling,[5],-0.746
same,log2 ratio of Biotin-Ahx-Ub-VS probe labelling,[6],-1.32 (active)
same,log2 ratio of Biotin-Ahx-Ub-VS probe labelling,[7],-0.775
same,log2 ratio of Biotin-Ahx-Ub-VS probe labelling,[8],-0.944
same,log2 ratio of Biotin-Ahx-Ub-VS probe labelling,[9],-0.784
